Bioassay records as filed in PubChem BioAssay.
A selection: hits, their analogues and other compounds. The true share with any hit is near 4.1%.
DAX1 inh-1: inhibits human nuclear receptor DAX1; P51843; HEK293 Gal4-DAX1 luciferase reporter, luminescence; inhibition, % at 6.75 µM; hit rate 0.99% among 340,000;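 active = inhibition above the mean over all tested compounds plus 3 SD, cut at about 4.2% in these data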;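 also: inhibition shows as a rise in luminescence from relieved DAX1 repression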
Target sequence (P51843 207-470 limits assumed): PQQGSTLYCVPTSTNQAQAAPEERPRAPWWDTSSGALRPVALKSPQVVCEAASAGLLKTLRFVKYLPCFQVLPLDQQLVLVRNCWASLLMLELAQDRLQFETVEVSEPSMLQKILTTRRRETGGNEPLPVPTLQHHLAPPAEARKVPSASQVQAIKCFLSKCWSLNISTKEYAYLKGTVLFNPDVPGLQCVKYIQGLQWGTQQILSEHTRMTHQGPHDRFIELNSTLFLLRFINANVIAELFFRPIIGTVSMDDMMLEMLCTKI
hgDAF12 agonist: activates the H. glycines DAF-12 receptor ligand-binding domain; HEK293 GAL4-hgDAF12 UAS-luciferase reporter, agonist luminescence; normalized to butyrate control; activation, % at 6.8 µM; hit rate 1.8% among 370,000; AID 687014;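 active = activation above a cutoff set at the mean of all screened compounds plus 3 SD, cut at about 10% in these data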
ssDAF12 agonist: activates DAF-12 receptor from parasite S. stercoralis | HEK293 ssDAF-12/GRIP1 lit1-tk-luc reporter, luminescence; % of 3 µM dafachronic acid response | hit rate 1% among 370,000 | AID 652126 | activation, % at 6.8 µM;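 active = activation above the mean over all tested compounds plus 3 SD, cut at about 0.9% in these data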
hcDAF-12 act: activates DAF-12 receptor from parasite H. contortus. HEK293 hcDAF-12 lit1-tk-luc reporter, luminescence; 0% DMSO, 100% Δ7-dafachronic acid. activation, % at 6.8 µM. hit rate 1.4% among 370,000. AID 652067;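 active = activation above the mean of all tested compounds plus 3 SD, cut at about 5.5% in these data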
DAX1 inh-2: inhibitors of DAX1 repression of SF-1 activated StAR promoter; HEK293T StAR-luciferase reporter, SF-1/DAX-1 repression relief; inhibition, % at 6.8 µM; hit rate 1.1% among 370,000;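 active = inhibition above the mean over all tested compounds plus 3 SD, cut at about 3.6% in these data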;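 also: higher inhibition means more luminescence from relief of DAX-1 repression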
A number is an active result; i = inactive; nt = not tested or not shown.

SMILES | DAX1 inh-1 | hgDAF12 agonist | ssDAF12 agonist | hcDAF-12 act | DAX1 inh-2
CN(C)S(=O)(=O)c1ccc(Cl)c(NC(=O)COc2ccccc2[N+](=O)[O-])c1 | i | i | 0.9 | i | i
COC(=O)[C@]12C[C@H](CC(=O)N3CCCCC3)C(=O)N(Cc3ccccc3)C1=C[C@H](C1CCCC1)O[C@@H]2C | nt | i | i | i | i
CCn1c(SCC(=O)Nc2ccc(C(=O)OC)cc2)nnc1-c1cccc(Cl)c1 | nt | i | i | i | i
CCOC(=O)c1sc(NC(=O)c2ccc(CC)s2)nc1C | i | i | i | i | i
O=C(NCCC1=CCCCC1)NC1CCCCC1 | i | 10.6 | i | i | i
O=C(O)c1ccc(-n2nnnc2Oc2ccccc2C(=O)N2CCOCC2)cc1 | 4.9 | i | i | i | i
COc1ccc(-c2csc(N)n2)cc1F | 4.8 | i | i | i | i
CC(C)(C)c1ccc(C(=O)Nc2cc(Cl)ccc2-c2nn[nH]n2)cc1 | nt | i | i | i | nt
CC1CCC/C(=N\NC(=O)Nc2ccccc2)C1 (centres undefined) | 4.8 | i | i | i | i
O=C(c1cc2cc(Cl)ccc2[nH]1)N1CCN(C(=O)c2ccco2)CC1 | i | i | i | 5.9 | i
Cc1cc(NC(=O)c2ccccc2[N+](=O)[O-])ccc1Br | 4.8 | i | i | i | i
COc1cccc(-c2cc(C(=O)NCc3cccs3)no2)c1 | i | 13 | i | i | i
Cc1ccc(Cc2cnc(NC(=O)C3CCCO3)s2)cc1 (centres undefined) | i | 13 | 1.0 | i | i
C[C@@H](CO)NC(=O)c1[nH]cnc1C(=O)Nc1ccccc1 | nt | i | i | i | i
Cc1occc1C(=O)NNC(=S)Nc1ccccc1C(F)(F)F | i | 13.2 | i | i | i
O=Cc1ccc2cccnc2n1 | i | i | 2.0 | 6.1 | i
Cn1c(=S)[nH]c2ccccc21 | 4.7 | i | i | 5.9 | i
COc1ccc(OC)c(Cc2nnc(CCC(=O)N3CCN(C4CCCC4)CC3)o2)c1 | i | i | i | i | 3.7
Cc1c(C)c2ccc(OCC(=O)Nc3nccs3)cc2oc1=O | i | 11 | i | i | i
O=C(NCCNc1ccccc1[N+](=O)[O-])c1cc(F)c(F)cc1Cl | i | i | i | i | i
Cc1ccc(N=Nc2c(N)n(-c3ccccc3)[nH]c2=O)cc1 | i | i | i | 5.6 | i
O=C(COc1ccccc1Cl)c1ccc2c(c1)CCCC2 | i | 12 | i | i | i
Cc1n(-c2ccccc2)c2ccc(Cl)cc2[n+]1CCO | i | 12 | i | i | i
C=CCNC(=O)c1c(Cl)cnn1-c1ccc(C)cc1 | nt | 11.9 | i | i | i
C/C(=N\Nc1nncc2ccccc12)c1ccc(C(C)(C)C)cc1 | 4.9 | nt | nt | nt | nt
SMILES | DAX1 inh-1 | hgDAF12 agonist | ssDAF12 agonist | hcDAF-12 act | DAX1 inh-2
O=C(Nc1nc(-c2ccc3c(c2)OCO3)cs1)C1CC1 | i | 11 | i | i | i
COC(=O)c1ccc(NC(=O)c2ccc(OC(C)=O)c(OC)c2)cc1 | i | i | i | i | 4.0
Cc1cccc(NC(=O)NCc2ccc3c(c2)OCO3)c1 | i | i | i | i | 4.4
N/C(=N\OC(=O)Cc1ccccc1[N+](=O)[O-])c1ccccn1 | i | i | i | i | i
O=C1c2ccccc2NC(c2ccc(O)cc2)N1/N=C/c1ccc(O)cc1 (centres undefined) | i | i | i | i | i
CCN1CCN(c2nc(-c3ccccc3)nc3ccccc23)CC1 | i | i | i | i | i
CCCC[C@@H]1C(=O)N2N=Cc3cscc3[C@H]2N2N=Cc3cscc3[C@@H]12 | nt | i | i | i | i
C[C@H]1CNC(=O)c2c(C(=O)N(C)Cc3ccccc3)ncn21 | nt | i | i | i | i
C=CCn1c(SCC(=O)Nc2ccccc2-c2ccccc2)nnc1-c1ccc(Cl)cc1 | nt | i | i | i | i
O=C(Nc1ccc(Br)cc1)OCCCN1CCC2(CCCCC2)C1=O | nt | i | i | i | i
CCCCc1ccc(-c2noc(CCC(=O)NCC)n2)cc1 | nt | i | i | i | nt
Fc1ccccc1CSc1nnc(-c2cccs2)o1 | i | 11 | i | i | 3.7
Cc1ccc(NC(=O)c2ccc(Cl)c(S(=O)(=O)NCc3ccco3)c2)c(O)c1 | i | i | i | i | 3.9
COC(=O)C[C@H]1CC[C@@H]2[C@@H](COc3ccc(NC(=O)Nc4cccc(C)c4)cc3C(=O)N2C)O1 | nt | i | i | i | i
O=C(O)c1nn(Cc2nc3ccccc3o2)c(=O)c2ccccc12 | i | i | i | 5.9 | i
Cc1ccc(C2NC(=O)c3n[nH]c(C)c32)cc1 (centres undefined) | nt | i | i | i | i
COC(=O)c1cc2n(n1)CCN(Cc1ccccc1Cl)C2=O | i | i | i | i | i
O=C1[C@@H](C2CCCCC2)[C@@H]2c3ccccc3C=NN2[C@@H]2c3ccccc3C=NN12 | nt | i | i | i | i
Cc1cc(C)c2sc(NC(=O)CN3C(=O)CCC3=O)nc2c1 | 5.1 | i | i | i | i
COc1ccc(-c2nc3n(c2C)CCC3)cc1 | i | i | i | i | i
N/C(=N\OC(=O)c1ccc2ccccc2c1)c1ccccn1 | i | i | i | i | i
Cc1cc(C(=O)NC(Cc2c[nH]c3ccccc23)C(=O)O)c(C)o1 (centres undefined) | i | i | i | i | i
COc1ccc(-c2cc(C(=O)NCc3cccs3)no2)cc1 | i | i | i | i | i
COc1cc(C(=O)Nc2nc3ccccc3[nH]2)ccc1OC(F)F | i | i | i | i | i
O=C(Nc1ccc(F)cc1)c1ccccc1NC(=O)C1CCCCC1C(=O)O (centres undefined) | i | i | i | i | i
SMILES | DAX1 inh-1 | hgDAF12 agonist | ssDAF12 agonist | hcDAF-12 act | DAX1 inh-2
Cn1ccnc1SCC(=O)c1ccc2ccccc2c1 | i | 13 | i | i | i
O=c1c(Cl)c(N2CCOCC2)cnn1-c1nc2ccccc2[nH]1 | i | i | i | i | 4.2
c1cc2c(cc1Nc1nc(-c3ccc4c(c3)OCO4)cs1)OCCO2 | i | i | i | i | i
c1ccc(CCn2nnnc2CN2CCCc3ccccc32)cc1 | i | i | i | 5.8 | i
CC(C)(C)NC(=O)C(c1ccnc2ccccc12)n1c(=O)c(-c2ccco2)nc2ccccc21 (centres undefined) | nt | i | i | i | 4.0
CCOC1CCCc2oc(-c3ccc(OC)cc3)c(C#CCCO)c21 (centres undefined) | nt | i | i | i | i
Cc1cccc(OCC(=O)Nc2ccc(C(=O)Nc3ccccc3C(=O)O)cc2)c1 | i | i | i | i | i
O=C1OCC(CO)(CO)N=C1NNc1ccccc1[N+](=O)[O-] | 5.2 | i | i | i | i
Cc1cccc(Nc2nc(-c3ccccn3)cs2)n1 | i | 13 | 1.1 | 6.0 | i
Cc1ccc(NC(=O)Cc2cccc(OC(F)(F)F)c2)c(S(=O)(=O)N2CCOCC2)c1 | nt | i | i | i | i
CCC[C@H]1[C@@H](OC(=O)NCc2ccc(Cl)cc2)CC[C@@]23CCCN2C(=O)CCC[C@@H]13 | nt | i | i | i | nt
CCOc1ccc(CCNC(=O)COC(=O)COc2ccc(Cl)cc2)cc1OCC | i | i | i | i | 3.8
